Data reported in PubChem BioAssay AID1159580 (chemical genetic matrix, 2015).
The whole screen tested about 5,500 compounds, of which about 2,000 (36%) were called active. Inconclusive results (about 18%) are left out. Cut-off read from the data, not from the text of the source: active = normalized growth mostly below about 0.91 (no sharp cut-off); inconclusive = no clear call, values can overlap the other calls; inactive = mostly above about 0.92. Some of the results follow.

Test: chemical genetic growth profiling, strain panel (AID 1159580);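 note: tested at 20 µM; growth read once vehicle control cultures reached saturation at 30 °C; 1 = growth at the plate median or of vehicle wells; lower values mean less growth of the strain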
Settings: S. cerevisiae deletion strains, growth OD

Measured: normalized growth

CC(N)=NCCCC[C@@H](N)C(=O)O
inactive: locus YAL013W, strain DEP1, stronger effect = lower value 1.01 | locus YAL040C, strain CLN3, stronger effect = lower value 0.998 | locus YCL061C, strain MRC1 (second series), stronger effect = lower value 1.01 | locus YDR150W, strain NUM1, stronger effect = lower value 1 | locus YDR363W, strain ESC2, stronger effect = lower value 1.01 | locus YER002W, strain NOP16, stronger effect = lower value 0.994 | locus YJR075W, strain HOC1, stronger effect = lower value 1 | locus YMR263W, strain SAP30, stronger effect = lower value 1.01 | locus YNL128W, strain TEP1, stronger effect = lower value 1.02 | locus YNL175C, strain NOP13, stronger effect = lower value 1 | locus YNL197C, strain WHI3, stronger effect = lower value 1.01 | locus YNL224C, strain SQS1, stronger effect = lower value 1.01 | locus YNL322C, strain KRE1, stronger effect = lower value 1.02 | locus YOR083W, strain WHI5 (second series), stronger effect = lower value 1.01 | locus YPL055C, strain LGE1, stronger effect = lower value 1
